High-throughput results as filed in PubChem BioAssay.
FLuc counter = inhibits or activates purified firefly luciferase, miR-21 counter-screen | P08659 | purified FLuc, Km substrates, luminescence inhibition | Potency, µM (series often up to 57.5 µM), actives largely listed as inhibitors | 6.9% of 360,000 active | AID 588342; note: nearly all actives have a fitted effect of over 55% in size
Target sequence (P08659 whole entry, looked up): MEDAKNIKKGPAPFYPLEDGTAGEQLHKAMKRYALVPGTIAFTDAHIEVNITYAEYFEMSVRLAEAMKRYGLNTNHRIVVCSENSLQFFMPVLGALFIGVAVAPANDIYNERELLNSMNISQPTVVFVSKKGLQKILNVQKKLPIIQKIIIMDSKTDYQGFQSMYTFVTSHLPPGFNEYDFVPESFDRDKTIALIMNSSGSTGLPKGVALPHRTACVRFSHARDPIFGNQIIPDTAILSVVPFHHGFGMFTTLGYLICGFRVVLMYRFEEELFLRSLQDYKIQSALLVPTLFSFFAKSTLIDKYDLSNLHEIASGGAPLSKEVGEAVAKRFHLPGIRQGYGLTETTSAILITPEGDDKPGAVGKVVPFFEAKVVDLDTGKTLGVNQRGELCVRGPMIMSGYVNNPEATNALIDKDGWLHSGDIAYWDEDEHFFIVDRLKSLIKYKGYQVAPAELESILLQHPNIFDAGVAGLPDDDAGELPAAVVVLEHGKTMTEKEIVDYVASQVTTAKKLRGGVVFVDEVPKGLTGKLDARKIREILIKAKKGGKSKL
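Biochemical qHTS of compounds, final roughly 60 µM downward over six points, against 10 nM purified firefly luciferase using Km concentrations of substrates (10 uM D-luciferin, 10 uM ATP) in Tris acetate pH 7.5 buffer; luminescence output.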
Rab9 promoter act = activators of Rab9 promoter; Huh7 Rab9 promoter-luciferase reporter, luminescence, 24 h; Potency, µM (highest dose often 9.22 µM), hits mostly activators; 2.8% of 320,000 active; AID 485297; note: nearly all actives have a fitted effect of over 60% in size
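Measured in stably transfected Huh7 cells bearing a Rab9 promoter–luciferase construct: 24 h compound treatment at 37 °C, followed by luminescence detection.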
SMN2 splice up = increases expression of the SMN2 splice variant | HEK293 SMN2-luciferase splicing reporter, luminescence, 30-36 h | Potency, µM (top dose mostly 46.1 µM), hits mostly activators | 2.8% of 210,000 active | AID 1458; note: nearly all actives have a fitted effect of over 55% in size
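HEK293 cells carry an SMN2 minigene-luciferase reporter in which exon 7 inclusion puts luciferase in frame. Cells were seeded at 2000 cells/well, attached for 10-12 hours, then exposed to compounds for 30-36 hours at 37C before ONE-Glo luminescence.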
ELG1 genotoxic = genotoxicity induction in ELG1-luciferase HEK293T cells | HEK293T ELG1-luciferase reporter, luminescence, 16 h | Potency, µM (titrated, usually from 46 µM), most hits filed as activators | 1.3% of 330,000 active; note: nearly all actives have a fitted effect of over 60% in size
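Screening used a luciferase reporter fused to human ELG1 in HEK293T cells. Luminescence was read on a CCD plate imager after 16 hr exposure and 30 min ONE-Glo incubation.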
NPC1 prom act = activators of NPC1 promoter | Huh7 NPC1 promoter luciferase reporter, 24 h | Potency, µM (top dose mostly 9.22 µM), actives largely listed as activators | 2.4% of 320,000 active | AID 485313; note: nearly all actives have a fitted effect of over 60% in size
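Huh7 reporter cells (NPC1 promoter driving luciferase) are dosed with compound for 24 h at 37 °C, 5% CO2; luciferase detection reagent is then added and luminescence measured after 10 min at ambient temperature.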
Numbers stand for hits; n = inactive; u = inconclusive; x = no result shown; [ ] = dose if it differs, or a comment. Compounds with a hit are over-represented: about 7.5% of the library has one in this group of screens. Calls come from the whole dose curve; as a rule, active = well fitted curve in the direction sought with a large enough effect; inconclusive = small, poorly fitted or top-dose-only effect, or another doubt; inactive = no such curve, though single readings can be large; an effect the other way counts as inactive or inconclusive.

SMILES	FLuc counter	Rab9 promoter act	SMN2 splice up	ELG1 genotoxic	NPC1 prom act
O=C(O)c1ccc(/C=N/Nc2ccc(C(F)(F)F)cn2)cc1	4.8µM	u	13µM	u	0.4µM
O=C(O)c1cccc(NC(=O)c2cccc(S(=O)(=O)N3CCc4ccccc43)c2)c1	21.3µM	n	x	n	n
O=C(COC(=O)c1ccc(Cl)nc1)Nc1ccc(S(=O)(=O)N2CCCC2)cc1	n	n	x	n	n
O=c1oc(CCO)cc2ccc(C#Cc3ccsc3)cc12	u	3.98µM	x	u	u
O=C(Cc1ccccc1)Nc1cc(-c2nc3cc(Cl)ccc3o2)ccc1Cl	n	x	u	x	x
O=C(Cc1ccc(Cl)cc1)Nc1ncc([N+](=O)[O-])s1	15.1µM	1.41µM	n	n	n
O=C(Nc1ccccc1F)c1cccc(C(=O)Nc2ccccc2F)c1	u	u	x	n	n
CCn1nc(NS(=O)(=O)c2ccc(NC(C)=O)cc2)c2cc3ccc(C)cc3nc21	27µM	n	x	n	n
Cc1cccc(Nc2nnc(SCC3CCCCO3)s2)c1C (stereo not given)	9.5µM	n	u	n	u
COc1ccc(CC(=O)N/N=C/c2ccc(Cl)s2)cc1OC	n	n[1.84 µM]	x	n	n
CCC(=O)Nc1nc2cc(OC)ccc2s1	12µM	1.41µM	u	u	2.24µM
COc1cc(SC)ccc1C(=O)Nc1cc(C)c(OCC(=O)N2CCOCC2)c(C)c1	6µM	n	x	n	n
O=C(/C=C/c1c(F)cccc1Cl)Nc1nc2ccccc2[nH]1	n	2.82µM	7.08µM	u	3.16µM
CC1Cn2c(nnc2-c2cccc(Cl)c2)S1 (stereo not given)	n	n	n	n	n
COc1ccc(C(=O)c2oc3ccc(OC)cc3c2NC(C)=O)cc1	n	n	n	n	n
CNc1nnc(-c2ccncc2)s1	n	n	n	n	n
COc1ccc(/C=N/NC(N)=S)cc1	u	n	x	n	n
O=C(O)c1cc(NC(=O)c2ccc([N+](=O)[O-])cc2)cc(NC(=O)c2ccc([N+](=O)[O-])cc2)c1	n	n	x	n	n
CC1CN(C(=O)c2cn3ccccc3n2)CC(C)O1 (stereo not given)	12µM	n	n	n	n
CC(=O)Nc1ccc(N/C=C/C(=O)c2ccccc2)cc1	4.8µM	2.8µM	x	u	1.6µM
Cc1cc(N2CCN(C)CC2)nc2ccc(NC(=O)c3ccc4c(c3)OCO4)cc12	13.5µM	u	x	n	n
O=C(Cc1ccccc1F)OCC(=O)N1CCc2ccccc21	6.7µM	n	n	n	n
O=C(Nc1ccc(Cl)c(Cl)c1)c1ccc(Cl)c(Cl)c1	12µM	3.55µM	x	n	3.55µM
CC(=O)Nc1ccc(NC(=S)NC(=O)c2cc3ccccc3o2)cc1	n	n	n	n	n
COC(=O)c1c(-c2ccc(F)cc2)csc1NC(=O)C1CCCO1 (stereo not given)	27µM	n	n	n	n
SMILES	FLuc counter	Rab9 promoter act	SMN2 splice up	ELG1 genotoxic	NPC1 prom act
O=C(Nc1nccs1)c1ccc(Br)c(S(=O)(=O)N2CCCC2)c1	u	n	x	n	n
COCCn1c(C)cc(O)c(C(c2ccccc2F)N2CCN(c3ccccc3)CC2)c1=O (stereo not given)	n	x	x	x	x
COc1ccc2ccccc2c1/C=N/Nc1ccc(Cl)c(C(=O)O)c1	u	u	x	n	u
O=C(NCCc1cscn1)C1CCC(=O)N(Cc2ccc(Cl)cc2)C1 (stereo not given)	3µM	u	x	u	u
CC(=NCc1ccco1)c1c(C)[nH]n(-c2nc3ccccc3s2)c1=O	7.57µM	u	x	3.66µM	u
CC(C)Cc1cc(C(=O)Nc2ccc(Br)cc2)no1	2.7µM	u	x	u	u
O=C(OCC1CC(c2ccccc2)=NO1)c1ccc(Cl)cc1 (stereo not given)	n	n	n	n	n
O=C(Nc1cccc(NC(=O)c2cccc(F)c2)n1)c1cccc(F)c1	19µM	n	x	n	n
Nc1nonc1C(=O)N/N=C/c1ccc(-c2ccc(Cl)c(C(=O)O)c2)o1	u	n	n	n	n
CCOC(=O)c1c(C)oc2c1c(C(c1cccnc1)N1CCN(C)CC1)c(O)c1ccccc12 (stereo not given)	n[2.3 µM]	n	x	u	n
S=c1nc(COc2ccccc2)[nH]c2ccccc12	24µM	u	x	n	u
CCOc1ccc2nc(NC(=O)C(CC)Sc3nc(C)cc(=O)[nH]3)sc2c1 (stereo not given)	24µM	u	n	u	n
CC1CCCN(CCCNC(=O)c2ccc(CS(=O)(=O)c3c(Cl)cccc3Cl)o2)C1 (stereo not given)	n	n	x	n	n
CCc1ccc2oc(-c3ccc(C)c(NC(=O)Cc4ccccc4)c3)nc2c1	4.78µM	x	n	x	x
Cc1ccc(-n2ncc(C(=O)Nc3c(Cl)cccc3Cl)c2C2CCNCC2)cc1	n	x	x	x	x
